Out of some 320,000 compounds screened, about 1,300 (0.41%) were called active. Another 3% or so got no clear call; they are omitted. The rule behind the calls is not given here. Not all results are given here. Potency and affinity values are given separately.
test: growth inhibition of non-replicating M. tuberculosis (AID 488890); settings: Mycobacterium tuberculosis non-replicating, at 25 µM, stronger effect = higher value;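 note: plate controls were DMSO cells for no effect and high antibiotic wells for full effect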

SMILES | inhibition
Cc1cc(C)n2nc(SCC(=O)c3cc(C)n(-c4cc(C)on4)c3C)nc2n1 | 35.9%
NC(=O)NCC12CC3CC(CC(C3)C1)C2 | -1.98%
CNC(=O)COc1ccc(S(=O)(=O)N2CCCC2)cc1 | -27.9%
O=C(O)COc1ccc(S(=O)(=O)N2CCCC2)cc1 | -9.2%
COc1cccc(-c2cn(-c3cccc(C(F)(F)F)c3)c(=S)[nH]2)c1 | 5.54%
Cc1cccc(OC(=O)c2cccnc2)c1 | 74.1%
COC(=O)c1ccc2nccnc2c1 | -20.4%
CN(Cc1ccccc1)C(=O)c1ccc(NC(=O)c2ccccc2)cc1 | -0.423%
Cn1c(-c2ccccc2)cc2ccccc21 | -0.86%
CCOc1c(C(N)=O)cc([N+](=O)[O-])cc1[N+](=O)[O-] | 7.1%
Cc1ccc(CNc2ccc([N+](=O)[O-])cc2C(N)=O)cc1 | -0.61%
COc1ccc(CCNC(=O)c2cc3cc(F)ccc3nc2C)cc1OC | 2.52%
O=C(O)CCCN=CC1=C(O)CNC1=O | 2.02%
COc1ccc(-c2oc3ccccc3c(=O)c2OC(C)=O)cc1 | 64.7%
CCOc1ccccc1Oc1coc2cc(OCC(=O)O)ccc2c1=O | -6.12%
COc1ccccc1Oc1coc2cc(OCC(N)=O)ccc2c1=O | 32.8%
COc1ccccc1-c1coc2cc(OC(=O)N3CCOCC3)ccc2c1=O | 17.2%
COc1ccccc1-c1coc2cc(OC(=O)/C=C/c3ccccc3)ccc2c1=O | 33.4%
COc1ccc(-c2oc3ccccc3c(=O)c2OCC(=O)O)cc1 | 6.78%
CCC(=O)NCCNc1ccc([N+](=O)[O-])cn1 | -5.26%
Cc1onc(C(N)=O)c1C(=O)Nc1ncc(C(F)(F)F)cc1Cl | -30.8%
Cc1ccc(C(=O)N2CCN(c3ccccc3F)CC2)cc1NC1=NC2CS(=O)(=O)CC2S1 (configuration not stated) | -2.79%
CC(Cc1cccs1)NC(=O)Nc1cccc(Cl)c1 (configuration not stated) | 48.3%

SMILES | inhibition
CC(Cc1cccs1)NC(=O)c1cccs1 (configuration not stated) | 75.3%
CNc1ccc(C2(O)C(=O)c3ccccc3C2=O)cc1 | 50.8%
CCN(c1ccc(NC(=O)COC(=O)c2ccc(S(=O)(=O)N3CCCC3)cc2)cc1)C(C)C | 11.1%
COC(=O)/C(=C1/Oc2ccc(C)cc2S1)C(F)(F)F | 6.15%
COC(=O)/C(=C1/Oc2ccc(C(C)(C)C)cc2S1)C(F)(F)F | 32.3%
CC(=O)c1cccc(NC(=O)CN(C)S(=O)(=O)c2ccccc2)c1 | 1.23%
CC[C@H](C)[C@H](NC(=O)[C@H](Cc1ccc(O)cc1)NC(=O)[C@@H](N)C(C)C)C(=O)N[C@@H](Cc1cnc[nH]1)C(=O)N1CCC[C@H]1C(=O)N[C@@H](Cc1ccccc1)C(=O)O | -4.04%
CN(C)S(=O)(=O)c1ccc(N2CCCC2)c(C(=O)NNC(=O)c2ccccc2)c1 | 37.4%
COc1cc(/C=N/Nc2nc(C)cc(C)n2)ccc1OC(=O)c1ccco1 | 23.8%
O=c1oc(-c2cccs2)nc2ccc(Cl)cc12 | 79.1%
O=c1cc(-c2cccs2)oc2ccc(Cl)cc12 | 19.9%
CC(NC(=O)CCNC(=O)c1ccco1)c1ccccc1 (configuration not stated) | -4.55%
CCCCCC1CC(CC(=O)Nc2ccc([N+](=O)[O-])cc2)C(=O)O1 (configuration not stated) | 29.9%
CCCCCCC1CC(CC(=O)Nc2ccc([N+](=O)[O-])cc2)C(=O)O1 (configuration not stated) | 46%
OCCCC1CCCN(Cc2cn[nH]c2-c2ccc(F)cc2F)C1 (configuration not stated) | -4.41%
COc1ccc(CC(=O)Nc2ccc(N3CCCCC3)cc2)cc1 | 10.3%
O=C(O)Cc1ccc(NC(=O)Nc2ccc3c(c2)OCO3)cc1 | -6.44%
CC(C)(C)c1cc(C(=S)N2CCN(CCO)CC2)cc(C(C)(C)C)c1O | 19.5%
OC1CCN(Cc2ccc3ccccc3c2)CC1 | 12.5%
CC1=NN(Cc2cc(C(C)(C)C)c(O)c(C(C)(C)C)c2)C(=O)C1 | -2.66%
OCCN1CCN(Cc2ccc3ccccc3c2)CC1 | 0.76%
CC(C)(C)c1cc(CN2CCCCC2)cc(C(C)(C)C)c1O | 16.6%
OC1CCN(Cc2cccc(Oc3ccccc3)c2)CC1 | -6.53%

SMILES | inhibition
COCCCn1c(C)nnc1SCC(=O)NNC(=O)COc1ccc(Cl)cc1 | 0.75%
CSc1ccccc1C(=O)NCCSC(C)(C)C | -2.18%
COc1ccccc1NC(=O)COc1ccc(/C=N/NC(=O)CSCc2cc(C)cc(C)c2)cc1 | 8.98%
CN(C)c1ccc(C(=O)Nc2ccc(O)c3c(=O)cc(-c4ccccc4Cl)oc23)cc1 | 7.25%
O=C(Cn1cncn1)c1ccc(Cl)cc1 | -4.45%
CC1=NN(C(=O)Cc2ccccc2)C(O)(c2ccccc2)C1 (configuration not stated) | 7.51%
CCOC(=O)N1N=C(C)CC1(O)c1ccc(Cl)cc1 (configuration not stated) | -5.02%
CC1=NN(C(=O)COc2ccccc2)C(O)(c2cccnc2)C1 (configuration not stated) | -18.8%
CCC1=NN(C(=O)COc2ccccc2C)C(O)(c2ccncc2)C1 (configuration not stated) | -19%
COc1ccc(C(=O)Nc2ccc3nc(N4CCN(C)CC4)cc(C)c3c2)c(OC)c1 | 76%
CCc1nonc1NC(=O)c1oc2ccc(F)cc2c1C | -7.95%
CN1CCN(S(=O)(=O)c2ccc(NS(=O)(=O)c3ccccc3)cc2)CC1 | 2.91%
CC1CC(C)CN(C(=O)c2ccc(S(=O)(=O)N3CCCC3)cc2)C1 (configuration not stated) | 62.4%
Cc1cc(C(F)(F)F)nc(SCC(=O)c2cccc([N+](=O)[O-])c2)n1 | 14.9%
O=C(COC(=O)c1ccc(Cl)c(S(=O)(=O)N2CCOCC2)c1)NCc1ccco1 | -2.49%
O=C(Cc1ccc(-c2ccccc2)cc1)OCC(=O)N1CCCC1=O | 16.6%
CN(C)c1ccc(-c2sc(Nc3ccccc3)n[n+]2-c2ccc(F)cc2)cc1 | 60.9%
CSc1ccc(-c2sc(Nc3ccccc3)n[n+]2-c2ccc(F)cc2)cc1 | 20.5%
Cc1cc(C(=O)NCCC2=CCCCC2)c(C)o1 | 15.7%
O=C(NCc1ccccn1)C1CCC(CNS(=O)(=O)c2cccc3nsnc23)CC1 (configuration not stated) | 0.68%
O=C(Nc1ccccc1O)c1ccc(NS(=O)(=O)c2cccc3cccnc23)cc1 | 27.4%
Cc1ccc(/C=C(\NC(=O)c2ccccc2)C(=O)NC(Cc2ccccc2)C(=O)O)cc1 (configuration not stated) | -0.85%
Cc1ccc(O)c(CO)n1 | 1.36%

SMILES | inhibition
CC(=O)Nc1ccccc1/C=C/c1ccc2c(C)ccc(O)c2n1 | 77.9%
CN1CCCN(C(=O)c2ccc(Cl)cc2)CC1 | -25.6%
Cc1sc2nc(CSc3ccc([N+](=O)[O-])c(C(F)(F)F)c3)[nH]c(=O)c2c1C | -14.8%
CCCC1(CCC)NC(=O)N(CC(=O)N2CCN(C(=O)c3ccco3)CC2)C1=O | 0.73%
Cn1nc(-c2ccc(OCC(N)=O)cc2)c2ccccc2c1=O | 27.5%
CNC(=O)COc1ccc(-c2nn(C)c(=O)c3ccccc23)cc1 | -6.01%
CCN1CCN(c2nc(N)c([N+](=O)[O-])c(Nc3cccc(C)c3)n2)CC1 | 71.8%
CCOC(=O)CNC(=O)N1CCc2ccc(NC(=O)c3ccccc3OC)cc2C1 | 44.4%
CCN(C(=O)COC(=O)c1cccc(S(=O)(=O)N2CCOCC2)c1)C1CCS(=O)(=O)C1 (configuration not stated) | -11%
Cc1cccc2c(=O)cc(C(F)(F)F)[nH]c12 | 52.3%
O=c1cc(C(F)(F)F)[nH]c2ccccc12 | -4.11%
O=C(O)CCCNS(=O)(=O)c1ccc(NCc2ccccc2)c(C(=O)O)c1 | -9.34%
Nc1ccc(C(=O)N2N=C(c3ccccc3)CC2(O)C(F)(F)F)cc1 (configuration not stated) | 18.4%
CCOC(=O)N1N=C(c2ccccc2)CC1(O)C(F)(F)F (configuration not stated) | -6.72%
COC(=O)C1=NN(C(=O)c2ccc(C)cc2)C(O)(c2ccc(Cl)cc2)C1 (configuration not stated) | 68.2%
CC1=NN(C(=O)CCc2ccccc2)C(O)(c2ccncc2)C1 (configuration not stated) | -17.3%
O=C(c1ccccc1)N1N=C(c2ccccc2)CC1(O)C(F)(F)F (configuration not stated) | 66.9%
CC1=NN(C(=O)c2ccccc2Br)C(O)(c2cccnc2)C1 (configuration not stated) | 1.25%
CCC1(O)CC(C(=O)OC)=NN1C(=O)c1ccccc1 (configuration not stated) | 50.2%
CC1=NN(C(=O)c2ccccc2Cl)C(O)(c2cccnc2)C1 (configuration not stated) | -11.1%
CC(=O)Nc1sc(C)c(C)c1C(=O)OCC(=O)Nc1ccccc1 | 6.17%
CSc1ncccc1C(=O)OCc1ccc([N+](=O)[O-])cc1 | 39.8%
COc1ccc(C(=O)N/N=C2\CCc3ccccc32)cc1OC | -1.04%

SMILES | inhibition
Cc1cccc(NC(=O)C[n+]2ccccc2)c1 | 16.1%
Cc1c(NC(=O)COC(=O)c2cc(-c3ccc(-c4ccccc4)cc3)nc3ccccc23)c(=O)n(-c2ccccc2)n1C | -36%
NC(=O)c1nsc(C(=O)N(c2cccc(F)c2)C(C(=O)NCC2CCCO2)c2c[nH]c3ccccc23)c1N (configuration not stated) | 29.5%
CC1=NN(C(=O)c2ccco2)C(O)(c2ccccc2)C1 (configuration not stated) | 70.5%
O=C(c1ccco1)N1N=C(c2ccc(Cl)cc2)CC1(O)C(F)(F)F (configuration not stated) | 58%
O=C(c1ccccc1)N1N=C(c2ccc(F)cc2)CC1(O)C(F)(F)F (configuration not stated) | 67.9%
CC1=NN(C(=O)Cc2ccccc2)C(O)(c2cccnc2)C1 (configuration not stated) | -2.18%
C=CCn1c(SCC(=O)Nc2ccccc2OC)nc2c([nH]c3ccccc32)c1=O | -4.69%
COc1ccccc1-c1nnc(SCc2nc3ccccc3[nH]2)n1C | 25.9%
O=C(Nc1cccc(F)c1)Nc1ccc2c(c1)C(=O)OC2 | -9.41%
Cc1cccc(C)c1OCC(=O)NCC1COc2ccccc2O1 (configuration not stated) | -21%
CCN1CCN(c2ccc(NC(=O)c3ccco3)cc2Cl)CC1 | -16.6%
CCOC(=O)Cc1c(C)nc2c(-c3ccccc3)c(C)[nH]n2c1=O | 23.1%
CCOC(=O)Cc1c(C)nc2c(C#N)c[nH]n2c1=O | -14.1%
CCOC(=O)Cc1c(C)nc2c(-c3cccc(Br)c3)cnn2c1C | -10.5%
CCOC(=O)Cc1cc(=O)n2[nH]cc(-c3ccc(Cl)cc3)c2n1 | 81.6%
CC1=CC(C)(C)Nc2ccc(OS(=O)(=O)c3ccc(C)cc3)cc21 | -0.67%
CN(C)S(=O)(=O)n1ccnc1 | -7.18%
c1cnc2nc(-c3ccc4c(c3)OCO4)cn2c1 | 14.6%
Oc1ccc(-c2nc3ncccn3c2Nc2ccc3c(c2)OCO3)cc1 | 0.55%

Reference: PubChem BioAssay AID488890 (Southern Research Specialized Biocontainment Screening …, 2010)
